# Measurements as given in PubChem BioAssay AID2551 (National Center for Advancing Translational Sciences (NCATS), 2010).
# In all, about 310,000 compounds went through this assay and about 17,000 (5.5%) were called active. Roughly 11% stayed inconclusive and do not appear here. The sample as a whole holds a higher share of actives than the screen did. Values without a mark were called inactive. Calls come from the whole dose curve; as a rule, active = well fitted inhibition curve with a large enough effect; inconclusive = small, poorly fitted or top-dose-only effect, or effect the other way; inactive = no such curve, though single readings can be large or run the other way.
# Target: Nuclear receptor ROR-gamma (Mus musculus) (UniProt P51450)
# Sequence (P51450 whole entry, looked up): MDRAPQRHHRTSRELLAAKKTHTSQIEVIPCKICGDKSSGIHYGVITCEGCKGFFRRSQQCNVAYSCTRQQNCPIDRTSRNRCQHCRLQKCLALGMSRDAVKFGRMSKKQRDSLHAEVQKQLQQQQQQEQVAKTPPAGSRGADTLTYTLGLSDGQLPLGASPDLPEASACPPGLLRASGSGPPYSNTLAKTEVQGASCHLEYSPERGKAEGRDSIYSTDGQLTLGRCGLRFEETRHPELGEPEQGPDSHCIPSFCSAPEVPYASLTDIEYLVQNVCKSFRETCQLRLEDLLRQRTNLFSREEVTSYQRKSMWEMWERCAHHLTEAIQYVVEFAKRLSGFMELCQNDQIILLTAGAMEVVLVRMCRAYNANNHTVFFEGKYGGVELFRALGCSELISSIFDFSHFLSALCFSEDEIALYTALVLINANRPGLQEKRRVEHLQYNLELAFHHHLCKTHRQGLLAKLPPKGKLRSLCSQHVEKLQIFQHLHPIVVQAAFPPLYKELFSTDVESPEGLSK
# Assay: qHTS for inhibitors of ROR gamma transcriptional activity; note: nearly all actives have a fitted effect of over 60% in size
# Details: Drosophila S2 Gal4-RORgamma UAS-luciferase reporter, 20 h; series mostly up to 53.6 µM; activity change, negative = inhibition: at the top concentration
# Procedure, shortened: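 Drosophila S2 cells stably expressing Gal4-DBD/mouse RORγ fusion under metallothionein promoter plus UAS-luciferase; compound 1 h, then 700 uM CuSO4 induction for 20 h at ambient temperature; inhibition read as reduced luminescence.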
# % is set by controls: 0 for no effect and ±100 for the full control effect; potency is the fitted concentration of half-maximal effect.
Compound,"activity change, negative = inhibition",Potency
C/C(=N\NC(=S)NCc1ccccc1)c1ccc(Cl)cc1,,3.55 µM (active)
O=c1[nH]cnc2c1c(-c1ccccc1)cn2-c1ccc(F)cc1,18.3%,
N#Cc1ccc(S(=O)(=O)NCC(=O)OCC(=O)NCCc2ccccc2)cc1,-1.08%,
COc1ccc(CN(C)C(=O)Cc2c[nH]c3ccccc23)c(OC)c1OC,41%,
CC1=CC(C)(C)Nc2ccc(OC(=O)CN3C(=O)C4CCCCC4C3=O)cc21 (centres undefined),,4.47 µM (active)
O=C(NNS(=O)(=O)c1ccc([N+](=O)[O-])cc1)C1CCCCC1,-7.5%,
CCOc1cc(/C=C/c2nc3ccccc3c(=O)[nH]2)cc(Br)c1OC,28.2%,
COc1cc2c(cc1OC)CN(C(=O)c1cc(S(=O)(=O)N3CCCCC3)ccc1Cl)CC2,26.2%,
COC(=O)c1ccc(NC(=S)NN2CCOCC2)cc1,31.5%,
COc1ccc(NC(=O)c2cc(-c3ccc(C)cc3)on2)cc1,-15.9%,
Brc1ccc(-c2csc(N/N=C/c3ccc4c(c3)OCO4)n2)cc1,,10 µM (active)
O=C(N/N=C/c1ccccn1)c1cccc(NC(=O)c2ccc(Cl)cc2)c1,-27.8%,
COC(=O)c1sccc1NC(=O)c1ccc(Cl)cc1,-3.43%,
CN1CCN(CCCCOc2cccc3ccccc23)CC1,4.45%,
C/C(=N\NC(N)=S)c1cccnc1,-8.34%,
CC1(C)C2CCC1(C)C(OC(=O)CCn1ccnc1)C2 (centres undefined),,11.2 µM (active)
COc1cc2c(cc1OC)/C(=C/C(=O)c1ccc(NC(C)=O)cc1)NCC2,-26.3%,
COc1ccc(C(=O)NC2CCN(C(=O)Nc3ccc(F)cc3)CC2)cc1,-0.284%,
Cc1cccc(C(=O)N2CCCC(Nc3ccc(C(C)C)cc3)C2)n1 (centres undefined),-0.214%,
COC(=O)Cc1ccc(Oc2ncc(C(F)(F)F)cc2Cl)cc1,-9.46%,
Cc1cccc(N(C(=O)c2sc(C)nc2C)C(C(=O)NCC2CCCO2)c2ccccc2)c1 (centres undefined),-0.663%,
CC(Oc1ccc(Br)cc1Br)C(=O)NC1CCCC1 (centres undefined),12.7%,

Compound,"activity change, negative = inhibition",Potency
O=C1NC(c2ccccc2)Oc2ccccc21 (centres undefined),4.56%,
CC(NC(=O)C(=O)NN=C1CCC(C(C)(C)C)CC1)c1ccccc1 (centres undefined),-12.8%,
CCn1ccnc1CN1CCCC(C(=O)c2ccc3c4c(cccc24)CC3)C1 (centres undefined),,1.26 µM (active)
CN(C)C(=O)c1ccc(NC(=O)c2ccccc2-c2ccccc2)cc1,-1.38%,
Cc1ccc(/C=N/NC(=O)CSc2ccccn2)o1,15.4%,
CCC(C)Sc1nc2c(cnn2-c2ccc(F)cc2)c(=O)[nH]1 (centres undefined),-3.01%,
COc1ccc(/C=N/NC(=O)C2CC2)c(OC)c1OC,21.1%,
O=C(O)c1c(NC(=O)N2CCCC2)sc2c1CCCC2,-22.4%,
Cn1c(CSCC(=O)Nc2ccccc2)nnc1SCc1ccccc1,5.44%,
CCOC(=O)c1sc2nc(C)[nH]c(=O)c2c1C,18.3%,
Cc1nnc(SCC(=O)N/N=C/c2cn(-c3ccccc3)nc2-c2ccc(F)cc2)n1-c1ccccc1,-1.76%,
O=C(O)CC/C(=C\c1cc2c(cc1Br)OCO2)c1nc2ccccc2s1,6.58%,
COc1ccc(NC(=O)c2cc(-c3cc(OC)c(OC)c(OC)c3)nc3ccccc23)c(OC)c1,32.5%,
CCOC(=O)c1c(-c2ccc(-c3ccccc3)cc2)csc1NC(=O)CCC(=O)O,-0.541%,
CCC(C)(C)n1nnnc1C(c1ccccc1OC)N1CCSCC1 (centres undefined),-15.1%,
CC(/C=N/NC(=O)c1ccncc1)=C\c1ccco1,-2.2%,
Cc1cc(C(=O)N/N=C/c2ccc(N3CCOCC3)cc2)c(C)o1,1.46%,
COc1cc(/C=C(\C#N)c2nc3c(s2)CC(C)CC3)ccc1O (centres undefined),,1.41 µM (active)
O=C(CC1C(=O)NCCN1CC(c1ccccc1)c1ccccc1)NCC1CCOCC1 (centres undefined),-0.562%,
COc1cccc(C(=O)Nc2nc3ccc(S(C)(=O)=O)cc3s2)c1,,7.94 µM (active)
Cc1ccc(N=Nc2c(C)[nH]n(-c3ccccc3)c2=O)cc1,7.28%,
COc1cc(NC(=O)CSc2ccc(-c3cccnc3)nn2)cc(OC)c1,13.3%,

Compound,"activity change, negative = inhibition",Potency
COc1ccc(CCNC(=O)CN2C(=O)CCSc3ccccc32)c(OC)c1,-12.6%,
O=C(NC12CC3CC(CC(C3)C1)C2)N1CCCC(CO)C1 (centres undefined),-6.71%,
CN(Cc1ccccn1)Cc1nc(-c2ccc(Cl)cc2)no1,-8.55%,
O=C(Nc1cccc(-c2cscn2)c1)C1CCN(Cc2ccsc2)CC1,5.59%,
COC(=O)C1=C(C)N(C)C(=S)NC1c1cc(OC)ccc1OC (centres undefined),,15.8 µM (active)
CCc1ccc(NC(=O)Cn2nnc(C(=O)NCc3ccc4c(c3)OCO4)c2N)cc1,-14.2%,
O=C(N/N=C/c1ccccc1O)C1CCCC1,,0.158 µM (active)
O=C(CCS(=O)(=O)c1ccccc1)NC1CCCC1,3.1%,
Cc1cnc(C)c(N2CCN(C(=O)C3CCC(=O)N(CCc4cccc(F)c4)C3)CC2)n1 (centres undefined),1.08%,
N#C/C(C(=S)Nc1ccccc1)=C1/NN=C(N2CCOCC2)N1c1ccccc1,,1.26 µM (active)
Cc1cc(C)cc(N(CCC#N)C(=O)CN2C(=O)NC3(CCCC3)C2=O)c1,-9.67%,
CN(C)/N=C/c1cn(-c2ccccc2)nc1-c1cccnc1,10.6%,
O=C(c1cccc([N+](=O)[O-])c1)N1CCN(Cc2ccccc2)CC1,5.99%,
CC(=O)N1CC(=O)N(CC(=O)Nc2ccc(Br)cc2)C1=S,-36.4%,
CC(=O)N/C(=N/c1nc(C)cc(C)n1)Nc1ccc(F)cc1F,-28.3%,
Cc1c(Br)c([N+](=O)[O-])nn1C(C)C(=O)Nc1nccs1 (centres undefined),,20 µM (active)
COc1ccc(C(=O)NC(=S)NNC(=O)c2c(-c3ccccc3)noc2C)cc1,,6.31 µM (active)
COc1ccc(O)c(/C=N/N=C/c2cccc([N+](=O)[O-])c2)c1,,inactive
COc1cc(/C=N/NC(=S)Nc2cccnc2)cc(OC)c1O,,6.31 µM (active)
COc1cc2[nH]c(=S)n(Cc3ccc(F)cc3)c(=O)c2cc1OC,,1.78 µM (active)
CCn1cc(CCC(=O)NCc2ccc(F)cc2)c2ccccc21,-1.55%,
Cc1c(C(=O)NC2CCCCC2)oc2ccccc12,31.6%,

Compound,"activity change, negative = inhibition",Potency
O=C(Cc1cccc2ccccc12)NCCC1=CCCCC1,11.1% [at 10 µM],
CC(C)CC[n+]1ccn(C2=C([O-])c3ccccc3C(=O)/C2=N\S(=O)(=O)c2ccccc2)c1,,11.2 µM (active)
COc1ccc2nc(NC(=O)[C@@H]3CCCN3C(=O)c3cccs3)sc2c1,40.9%,
COc1ccc(/C=N/Nc2nc(-c3ccc(C)cc3)c(C#N)c(=O)[nH]2)cc1,20.4% [at 1.91 µM],
COC(=O)c1c(NC(=O)C(=O)N2CCCCC2)sc2c1CC(C)(C)OC2,-35.1%,
CN(CCNC(=O)c1cc2c(-c3ccccc3F)nn(C)c2s1)C1CCCCC1,-20.2%,
COc1cccc(CSc2nc3nc(C)cc(C)n3n2)c1,1.6%,
CC(=O)c1cccc(NC(=O)C2COc3ccccc3O2)c1 (centres undefined),-30.8% [at 1.91 µM],
CCC(=O)c1ccc(OCC(=O)Nc2ccc3nc(C)sc3c2)cc1,15%,
Cn1c(Nc2cccc(Cl)c2)nc2ccccc21,-6.74% [at 1.91 µM],
O=S(=O)(NCc1ccc(Cl)cc1Cl)c1cccs1,-12.9%,
CCCCc1nc2cc(C(=O)N3CCCCC3CCO)ccc2o1 (centres undefined),-7.2%,
COc1ccccc1S(=O)(=O)c1c(C)cc(C)[nH]c1=O,-1.83%,
O=[N+]([O-])c1cc([N+](=O)[O-])c(Oc2cc(F)cc(F)c2F)cc1NN1CCCCC1,-2.04%,
O=C(NC1CCN(Cc2ccccc2)CC1)c1c(F)cccc1F,1.32%,
O=C(Nc1ccc(-c2cscn2)cc1)C1CCCN(Cc2ccc(CO)o2)C1 (centres undefined),5.13%,
COc1ccc(S(=O)(=O)N(C)CC(=O)N2CCCC2)cc1,-15.8% [at 1.91 µM],
O=C(Nc1cccc2cccnc12)c1cccc(N2C(=O)CCC2=O)c1,22.7%,
COC(=O)c1sc(=S)n(-c2ccccc2)c1N,0.645%,
Cc1ccc(-n2cc(CN(C)Cc3nccn3C)c(-c3cccc(C)c3)n2)cc1,,7.94 µM (active)
Cc1ccc2c(c1)N(CC(=O)N1CCC(O)CC1)C(=O)CO2,-19.4%,
CCCCN1C(=O)/C(=C2/Sc3ccc(Cl)cc3N2CC)SC1=S,1.27%,

Compound,"activity change, negative = inhibition",Potency
S=c1[nH]nc(-c2ccco2)n1/N=C/c1ccc(Br)s1,,11.2 µM (active)
CCCOc1ccc(C(=O)C(CCC(CNCC)C(=O)c2ccc(OCCC)cc2)CNCC)cc1 (centres undefined),,15.8 µM (active)
C=CCn1c2ccccc2c2nnc(SC(CC)C(=O)Nc3nc(C)c(C(=O)OCC)s3)nc21 (centres undefined),-6.1%,
Cc1cccc(N2CCN(C(C)C(=O)N3CCc4ccccc43)CC2)c1C (centres undefined),-0.135%,
COc1ccc(-c2nc(CS(=O)(=O)CC(=O)NCc3cccc(Br)c3)c(C)o2)cc1,-4.95%,
Cc1cccc(NC(=O)C(C)SCc2ccccc2)c1 (centres undefined),6.35%,
Cc1cccc(NC(=O)NC(=S)NC(=O)c2ccccc2)c1,,2.51 µM (active)
CC(=O)c1cccc(NC(=O)COc2ccc(S(=O)(=O)N3CCOCC3)cc2)c1,4.94%,
COc1cccc(C(C(=O)NC2CCCC2)N(C(=O)c2ccco2)c2cccc(C(C)=O)c2)c1OC (centres undefined),27%,
Cc1nc(=O)c(-c2ccccc2)c(C)n1-c1ccc(Br)cc1,2.1%,
Cc1ccc(S(=O)(=O)NCC(=O)Nc2ccc3c(c2)OCCO3)cc1,-2.15%,
O=C(NNS(=O)(=O)Cc1ccccc1)c1ccc([N+](=O)[O-])cc1,1.09%,
CC1(C)Cc2c(cnn2-c2cccc(F)c2)C(NC(=O)c2cc[n+]([O-])cc2)C1 (centres undefined),18.2%,
Cc1ccccc1N1CCN(C2CCCN(C(=O)c3cn4c(C)cccc4n3)C2)CC1 (centres undefined),-3.69%,
COc1ccc2[nH]c3nc(SCC(=O)NC4CC4)nnc3c2c1,-8.92%,
Cc1cccc(C(=O)Nc2ccc(CC(=O)O)cc2)c1,,7.94 µM (active)
CC(=O)c1cc(CN2CCC(n3nccc3NC(=O)c3ccccc3Cl)CC2)cs1,-1.16%,
CN(C)C(=S)Nc1ccc(Br)cc1Cl,-7.55%,
CCc1ccc(OCC(=O)N(Cc2ccccc2)C2CCS(=O)(=O)C2)cc1 (centres undefined),10.7%,
O=c1oc2ccccc2cc1-c1cn(-c2ccccc2)c(=S)[nH]1,,1.26 µM (active)
O=C(Nc1ccccc1Cl)/C(Cl)=C(\Cl)S(=O)c1ccccc1 (centres undefined),,0.891 µM (active)
